The panel holds about 83,000 compounds, 20% with a hit somewhere; the sample as a whole holds those more often.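 The endpoint reported here, percent growth, reads 100 for growth as untreated, 0 for no net growth and -100 for all cells dead.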 A number with no mark means an inactive call. Active and inactive are the calls of the source. How the source made its calls: active means growth percent below 10; inactive means the rest.

The source of these data is PubChem BioAssay (NCI).

What all share (assay): NCI-60 one-dose screen, 48 h (100 = growth as untreated, 0 = no growth, -100 = all killed)
Holding throughout (conditions): 10 µM unless noted

The subject of assay [1] is SK-MEL-2 melanoma.
Assay [2] relates to EKVX NSCLC.
In assay [3] the test system is SN12C renal.
For assay [4], the system named is UO-31 renal.
Assay [5] has as its system TK-10 renal.
The test system of assay [6] is ACHN renal.
Assay [7] concerns CAKI-1 renal.
Assay [8] has as its system A498 renal.
The subject of assay [9] is CCRF-CEM leukemia.
The subject of assay [10] is MOLT-4 leukemia.
Assay [11] has as its system SR leukemia.
For assay [12], the system named is RPMI-8226 leukemia.
Assay [13] deals with OVCAR-8 ovarian.
Assay [14] relates to OVCAR-5 ovarian.
In assay [15] the test system is OVCAR-4 ovarian.
In assay [16] the test system is SK-OV-3 ovarian.
In assay [17] the test system is IGROV1 ovarian.
Assay [18] has as its system OVCAR-3 ovarian.
Assay [19] has as its system HS 578T breast.
Assay [20] concerns NCI/ADR-RES ovarian.

Regarding `O=C1c2cc3c(cc2-c2c1c1cc(F)c(F)cc1c(=O)n2CCCn1ccnc1)OCO3`, the growth was -11.2% (active) in assay [1]; 30.9% in assay [2]; -1.14% (active) in [3]; -23.7% (active) in assay [4]; 29.8% in assay [5]; -55.7% (active) in [6]. Besides, the growth is 3.03% (active) in [7]; -74.1% (active) in assay [8]; 7.04% (active) in assay [9]; -14.3% (active) in assay [10]; -2.4% (active) in assay [11]; -10.1% (active) in [12]. Moreover, the growth in assay [13] is 12.1%; in assay [14] it was 2.22% (active); in assay [15] it was 20.9%; in assay [16] it was 6.12% (active); in assay [17] it was 21.2%; in assay [18], -7.17% (active). Further, the growth in assay [19] was 52.5%; in assay [20], 6.95% (active).
As for `CCC([N+](=O)[O-])S(=O)(=O)c1ccc(C)cc1` (stereo not given), the growth was 107% in assay [1]; 110% in assay [2]; 95.3% in assay [3]; 82% in [4]; 102% in [5]; 104% in [6]. Further, the growth in assay [7] is 80%; in assay [8], 103%; in assay [9], 99%; in [10] it was 117%; in assay [11], 113%; in assay [12], 106%. Also, the growth in assay [13] is 95.3%; in assay [14], 88.2%; in [15], 93.6%; in assay [16] it was 108%; in [17] it was 103%; in assay [18] it was 150%. For the same molecule, the values for the growth in assay [19] and in assay [20] were 129% and 92.3%, respectively.
Regarding `COc1cc2c(cc1-c1c(C)noc1C)ncc1nc(C3CCCC3)n([C@H](C)COC(F)F)c12`, the growth is 67.8% in assay [1]; 44.2% in [2]; 57.3% in assay [3]; -30% (active) in assay [4]; 30.6% in assay [5]; 32.9% in assay [6]. Further, the growth was 18.7% in assay [7]; -27.3% (active) in assay [8]; 48.7% in [9]; 42.3% in assay [10]; 18.7% in assay [11]; 14.7% in assay [12]. Moreover, the growth in [13] is 38.6%; in [14] it was 78%; in assay [15], 40.9%; in assay [16], 7.48% (active); in assay [17] it was 42.1%; in [18], 36.5%. Moreover, the growth is 11% in assay [19] and 35.5% in assay [20].
With `Cn1cc(-c2nonc2-c2cn(C)c3ccc(F)cc23)c2cc(F)ccc21`, the growth is 30.5% in assay [1]; 67.9% in assay [2]; 61.6% in assay [3]; 68.6% in assay [4]; 85.9% in assay [5]; 70.3% in assay [6]. Moreover, the growth in [7] was 42%; in assay [8], 54.2%; in assay [9], 33.6%; in assay [10], 29.1%; in assay [11] it was 31.8%; in assay [12] it was 81.4%. Further, the growth was 81.7% in assay [13]; 92% in assay [14]; 79% in assay [15]; 45.1% in assay [16]; 52.5% in assay [17]; 23.4% in assay [18]. The growth is 52.2% in assay [19] and 30.9% in assay [20].
As for `NNCCc1ccc(NC(=O)CCCc2ccc(/C=C/C(=O)NO)cc2)cc1`, the growth in assay [1] is 52.4%; in assay [2], 69.2%; in assay [3] it was 55.8%; in [4], 49.2%; in [5], 76.5%; in [6] it was 88.3%. Besides, the growth in [7] was 93.6%; in assay [8] it was 47%; in [9] it was 16.5%; in assay [10], 12.1%; in assay [11] it was 18.2%; in assay [12] it was 37.5%. For the same molecule, the growth in assay [13] was 8.02% (active); in assay [14], 71.4%; in [15], 29.9%; in [16], 64.1%; in assay [17], 62.9%; in assay [18] it was 55.3%. Further, the growth in assay [19] is 21.2%; in assay [20] it was 44.3%.
As for `Cc1ccc(/C=C2\SC(=S)N(CC(=O)NCCCN3CCOCC3)C2=O)cc1`, the growth in assay [1] was 107%; in assay [2], 93.7%; in assay [3], 92.1%; in assay [4], 83.9%; in assay [5], 117%; in assay [6], 90.5%. In addition, the growth in assay [7] was 89.4%; in assay [8], 96.1%; in [9], 104%; in assay [10], 101%; in assay [11], 97.2%; in assay [12], 95.9%. Besides, the growth in assay [13] was 96.4%; in assay [14], 101%; in assay [15], 91.3%; in [16], 82.7%; in assay [17], 107%; in assay [18], 102%. Further, the growth in [19] is 87.4%; in assay [20], 96.5%.
As for `COC(=O)c1ccc(NC(=O)c2ccc(-c3cccc([N+](=O)[O-])c3)o2)cc1`, the growth is 98.4% in assay [1]; 79% in [2]; 97.3% in [3]; 72.9% in assay [4]; 111% in assay [5]; 94.6% in assay [6]. In addition, the growth in assay [7] was 88%; in assay [8] it was 105%; in assay [9], 107%; in assay [10] it was 103%; in assay [11], 114%; in assay [12], 102%. Further, the growth is 103% in assay [13]; 109% in [14]; 92.7% in assay [15]; 98.1% in assay [16]; 91.6% in assay [17]; 101% in assay [18]. Also, the growth in assay [19] was 92.2%; in assay [20] it was 99%.
As for `COc1ccc(S(=O)(=O)N2CCCCC2)cc1NC(=O)c1[nH]c(C)c2c1CCCCC2=O`, the growth is 19.6% in assay [1]; 33.9% in [2]; 34.9% in assay [3]; 9.67% (active) in assay [4]; 1.34% (active) in [5]; 19.8% in [6]. Moreover, the growth in assay [7] is 11.4%; in [8], -19.2% (active); in [9], 42%; in [10] it was 36.6%; in [11] it was 34.3%; in assay [12], 10.1%. The growth was 32.8% in assay [13]; 48.4% in assay [14]; 42% in assay [15]; 19.7% in [16]; 15.3% in assay [17]; 23.5% in [18]. For the same molecule, the values for the growth in assay [19] and in assay [20] were 15.4% and 28.3%, respectively.
